Results on 13 compounds are retold here after ChEMBL document CHEMBL1961873, “Compounds: GSK PKIS; Assays: Nanosyn kinase panel” (2012).

The target of experiment [1] is Tyrosine-protein kinase receptor UFO (Homo sapiens) (UniProt P30530). The conditions noted are these: at 1 µM.
Experiment [2] addresses Tyrosine-protein kinase Blk (Homo sapiens) (UniProt P51451). The conditions noted are these: at 0.1 µM.
The target is the same in experiment [3]. The following applies: at 1 µM.
Experiment [4] deals with T1, Cytoplasmic tyrosine-protein kinase BMX (Homo sapiens) (UniProt P51813).
T1 sequence (whole entry): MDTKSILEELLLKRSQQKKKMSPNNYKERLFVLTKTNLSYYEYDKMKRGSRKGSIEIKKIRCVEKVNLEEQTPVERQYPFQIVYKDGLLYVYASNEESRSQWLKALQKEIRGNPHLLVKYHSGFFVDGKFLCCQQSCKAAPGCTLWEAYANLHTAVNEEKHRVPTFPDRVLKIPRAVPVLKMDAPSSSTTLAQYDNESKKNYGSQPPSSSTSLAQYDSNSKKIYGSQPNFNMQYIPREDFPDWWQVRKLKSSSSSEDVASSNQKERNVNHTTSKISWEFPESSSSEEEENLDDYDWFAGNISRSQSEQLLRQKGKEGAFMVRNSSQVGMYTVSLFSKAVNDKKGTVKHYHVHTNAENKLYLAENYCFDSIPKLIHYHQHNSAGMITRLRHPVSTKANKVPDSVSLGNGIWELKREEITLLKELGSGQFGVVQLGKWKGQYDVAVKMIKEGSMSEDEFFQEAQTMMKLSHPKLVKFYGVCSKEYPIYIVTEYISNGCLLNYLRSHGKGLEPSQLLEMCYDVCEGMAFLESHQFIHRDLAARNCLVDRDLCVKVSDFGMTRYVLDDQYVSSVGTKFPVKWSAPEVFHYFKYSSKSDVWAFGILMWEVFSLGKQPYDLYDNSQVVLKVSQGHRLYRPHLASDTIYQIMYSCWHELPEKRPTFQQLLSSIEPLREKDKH
The following applies: at 0.1 µM.

Experiment [5] has as its target T1, Cytoplasmic tyrosine-protein kinase BMX (Homo sapiens). The following applies: at 1 µM.
Experiment [6] deals with Protein-tyrosine kinase 6 (Homo sapiens) (UniProt Q13882). The following applies: at 0.1 µM.
The target is the same in experiment [7]. The conditions noted are these: at 1 µM.
The target of experiment [8] is Tyrosine-protein kinase BTK (Homo sapiens) (UniProt Q06187). The following applies: at 0.1 µM.
The target is the same in experiment [9]. The following applies: at 1 µM.
Experiment [10] has as its target Tyrosine-protein kinase CSK (Homo sapiens) (UniProt P41240). The conditions noted are these: at 0.1 µM.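 Note: value given is the averaged percent inhibition of CSK kinase activity, from the GSK PKIS kinase inhibitor set screening panel.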

Usually inhibition stands for the change of the read-out against control, counted positive when it falls.

Chain of Tyrosine-protein kinase receptor UFO (Homo sapiens) (P30530 whole entry): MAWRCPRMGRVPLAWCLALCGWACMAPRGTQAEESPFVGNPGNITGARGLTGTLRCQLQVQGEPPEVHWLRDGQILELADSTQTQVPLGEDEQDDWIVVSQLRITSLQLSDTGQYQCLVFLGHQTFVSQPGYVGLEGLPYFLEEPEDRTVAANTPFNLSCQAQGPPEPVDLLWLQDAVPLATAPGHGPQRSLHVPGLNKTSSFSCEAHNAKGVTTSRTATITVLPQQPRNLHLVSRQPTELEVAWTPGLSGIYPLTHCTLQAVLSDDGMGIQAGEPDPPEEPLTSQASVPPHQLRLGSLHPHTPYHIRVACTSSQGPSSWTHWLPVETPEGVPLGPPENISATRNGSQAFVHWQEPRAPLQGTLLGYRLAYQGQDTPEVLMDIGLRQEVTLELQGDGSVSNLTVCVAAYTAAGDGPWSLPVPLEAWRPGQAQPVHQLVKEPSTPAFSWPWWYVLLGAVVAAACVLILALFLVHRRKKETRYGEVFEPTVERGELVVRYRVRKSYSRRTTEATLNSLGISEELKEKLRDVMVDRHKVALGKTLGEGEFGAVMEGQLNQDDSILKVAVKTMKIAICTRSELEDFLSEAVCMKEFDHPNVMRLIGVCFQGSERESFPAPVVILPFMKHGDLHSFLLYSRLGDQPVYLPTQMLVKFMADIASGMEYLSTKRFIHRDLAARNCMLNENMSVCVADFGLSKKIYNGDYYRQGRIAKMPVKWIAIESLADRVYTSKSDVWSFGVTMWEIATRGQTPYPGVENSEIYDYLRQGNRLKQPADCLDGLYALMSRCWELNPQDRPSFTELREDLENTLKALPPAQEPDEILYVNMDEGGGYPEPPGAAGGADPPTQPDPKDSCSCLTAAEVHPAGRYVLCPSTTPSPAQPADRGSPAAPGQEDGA
Chain of Protein-tyrosine kinase 6 (Homo sapiens) (Q13882 whole entry, looked up): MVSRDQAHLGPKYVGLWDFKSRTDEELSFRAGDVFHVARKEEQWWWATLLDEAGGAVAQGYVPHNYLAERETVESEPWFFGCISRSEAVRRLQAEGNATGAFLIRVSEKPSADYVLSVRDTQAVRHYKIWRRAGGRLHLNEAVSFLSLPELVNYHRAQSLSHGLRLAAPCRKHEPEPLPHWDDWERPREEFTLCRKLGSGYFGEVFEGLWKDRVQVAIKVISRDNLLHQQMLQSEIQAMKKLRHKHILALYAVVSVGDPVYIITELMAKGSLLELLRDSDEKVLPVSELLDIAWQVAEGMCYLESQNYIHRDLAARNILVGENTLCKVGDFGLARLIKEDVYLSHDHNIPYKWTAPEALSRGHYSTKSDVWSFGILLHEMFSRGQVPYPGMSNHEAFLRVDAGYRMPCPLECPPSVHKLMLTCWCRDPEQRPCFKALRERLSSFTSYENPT
Chain of Tyrosine-protein kinase CSK (Homo sapiens) (P41240 2-450 limits assumed): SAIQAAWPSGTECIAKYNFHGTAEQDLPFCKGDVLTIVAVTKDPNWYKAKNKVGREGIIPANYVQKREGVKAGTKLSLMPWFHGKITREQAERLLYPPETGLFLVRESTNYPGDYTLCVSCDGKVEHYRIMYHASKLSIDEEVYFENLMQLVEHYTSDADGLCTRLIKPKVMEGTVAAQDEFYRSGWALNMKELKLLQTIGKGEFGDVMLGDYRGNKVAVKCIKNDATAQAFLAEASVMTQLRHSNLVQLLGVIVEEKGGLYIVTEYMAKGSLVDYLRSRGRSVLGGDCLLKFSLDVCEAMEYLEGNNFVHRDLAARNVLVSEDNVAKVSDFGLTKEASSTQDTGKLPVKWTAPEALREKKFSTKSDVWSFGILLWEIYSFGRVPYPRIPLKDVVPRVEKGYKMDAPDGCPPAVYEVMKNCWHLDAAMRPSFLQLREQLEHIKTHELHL
Chain of Tyrosine-protein kinase Blk (Homo sapiens) (P51451 2-505 limits assumed): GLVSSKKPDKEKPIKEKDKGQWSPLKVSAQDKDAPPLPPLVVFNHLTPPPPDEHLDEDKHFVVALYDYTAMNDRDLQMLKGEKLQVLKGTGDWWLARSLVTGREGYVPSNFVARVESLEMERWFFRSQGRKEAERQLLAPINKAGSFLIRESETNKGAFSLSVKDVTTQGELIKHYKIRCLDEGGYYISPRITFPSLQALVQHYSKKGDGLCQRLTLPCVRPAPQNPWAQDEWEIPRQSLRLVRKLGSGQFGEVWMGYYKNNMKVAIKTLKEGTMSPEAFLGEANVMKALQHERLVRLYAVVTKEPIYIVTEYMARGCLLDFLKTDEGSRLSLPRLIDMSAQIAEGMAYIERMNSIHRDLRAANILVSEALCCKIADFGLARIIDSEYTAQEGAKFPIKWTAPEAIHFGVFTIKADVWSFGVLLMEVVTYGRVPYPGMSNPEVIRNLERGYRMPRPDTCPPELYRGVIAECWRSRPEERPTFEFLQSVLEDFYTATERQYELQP
Chain of Tyrosine-protein kinase BTK (Homo sapiens) (Q06187 whole entry): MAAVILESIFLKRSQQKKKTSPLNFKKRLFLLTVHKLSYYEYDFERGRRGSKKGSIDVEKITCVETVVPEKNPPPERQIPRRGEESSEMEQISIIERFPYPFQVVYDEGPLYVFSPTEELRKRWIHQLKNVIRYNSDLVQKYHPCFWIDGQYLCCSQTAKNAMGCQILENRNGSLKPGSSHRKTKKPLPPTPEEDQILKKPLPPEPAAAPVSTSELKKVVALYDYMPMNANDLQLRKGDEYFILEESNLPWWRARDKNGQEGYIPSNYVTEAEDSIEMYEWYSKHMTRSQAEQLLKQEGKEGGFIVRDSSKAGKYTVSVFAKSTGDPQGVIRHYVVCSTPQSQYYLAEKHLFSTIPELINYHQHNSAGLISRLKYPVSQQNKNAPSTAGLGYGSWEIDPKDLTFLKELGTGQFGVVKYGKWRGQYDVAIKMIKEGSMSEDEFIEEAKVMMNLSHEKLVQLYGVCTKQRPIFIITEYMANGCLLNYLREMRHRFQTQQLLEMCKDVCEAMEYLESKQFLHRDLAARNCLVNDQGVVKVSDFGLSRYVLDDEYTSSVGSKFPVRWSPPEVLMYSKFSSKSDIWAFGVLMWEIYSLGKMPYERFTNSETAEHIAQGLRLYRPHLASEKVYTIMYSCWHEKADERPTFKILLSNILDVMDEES

`COc1cccc(-n2nc(C)c3c(N/N=C(\C)c4ccncc4)ncnc32)c1`: the inhibition in experiment [1] was 0.56%; in experiment [2] it was -0.21%; in [3], 1.02%; in experiment [4], 1.51%; in experiment [5] it was 3.74%; in experiment [6], -1.24%. Besides, the inhibition in experiment [7] is -0.15%; in [8] it was 0.11%; in [9], -0.4%; in [10], -0.83%.

Regarding `COc1ccc(-c2nn3ncccc3c2-c2ccnc(Nc3cccc(C(F)(F)F)c3)n2)cc1`, the inhibition in experiment [1] is -2.69%; in experiment [2], 2.61%; in experiment [3], 7.74%; in [4] it was 2.37%; in experiment [5], -4.27%; in experiment [6], 2.5%. The inhibition stood at 17.9% in [7], 0.09% in experiment [8], 1.7% in experiment [9] and 2.1% in experiment [10].

For `NS(=O)(=O)c1ccc(-c2cc3ccncc3cc2OCc2ccccc2)cc1`, the inhibition in experiment [1] is -1.13%; in experiment [2], 2.2%; in [3], 3.91%; in experiment [4], 4.23%; in [5], 4.75%; in [6], 2.61%. The inhibition in experiment [7] was 5.54%; in experiment [8] it was 0.49%; in experiment [9], -0.08%; in experiment [10], 4.58%.

As for `Cc1ccc(Nc2ccnc(Nc3cccc(C(N)=O)c3)n2)cc1O`, the inhibition was 0.42% in experiment [1]; 11.8% in experiment [2]; 71.2% in [3]; 14.1% in experiment [4]; 56.7% in [5]; 48.9% in [6]. Moreover, the inhibition in [7] is 91.5%; in experiment [8], 3.4%; in experiment [9], 29.1%; in [10] it was 10.8%.

On to `C[C@@H](Oc1cc(-n2cnc3ccc(OC[C@@H](O)CO)cc32)sc1C(N)=O)c1ccccc1Cl`, for which the inhibition is 3.2% in experiment [1]; -0.24% in [2]; 3.09% in experiment [3]; 4.05% in [4]; 0.31% in experiment [5]; -0.38% in experiment [7]. In addition, the results for the inhibition in experiment [8], in experiment [9] and in experiment [10] were -0.29%, -0.5% and -0.73%, respectively.

As for `Nc1nccc(-c2c(-c3ccc(F)cc3)nn3cc(C(F)(F)F)ccc23)n1`, the inhibition in experiment [1] was 5.17%; in experiment [2], 0.6%; in experiment [3], 1.08%; in experiment [4], -1.09%; in experiment [5] it was 0.94%; in experiment [6], 1.57%. For the same compound, the inhibition is -4.29% in experiment [7], 0.89% in experiment [8], 0.4% in experiment [9] and -0.9% in [10].

As for `ON=C1CCc2cc(-c3nc(C4CCNCC4)[nH]c3-c3ccncc3)ccc21`, the inhibition is 2.54% in [1]; 0.32% in experiment [2]; 2.67% in experiment [3]; 1.43% in experiment [4]; -1.75% in experiment [5]; -0.84% in [6]. Also, the inhibition in [7] was -2.02%; in [8] it was -1.11%; in experiment [9] it was 3.08%; in experiment [10], -4.87%.

In the case of `NS(=O)(=O)c1ccc(NC=C2C(=O)Nc3ccc4ncsc4c32)cc1`, the inhibition in experiment [1] came to 42.4%; in experiment [2], 8.34%; in experiment [3], 58.3%; in experiment [4] it was 6.93%; in [5], 13.8%; in [6], 3.25%. For the same compound, the inhibition in experiment [7] was 8.92%; in [8], 0.4%; in [9], 3.74%; in experiment [10], 2.77%.

`Cc1cc(-c2ccccn2)cc(C)c1/C=C/c1cncc(-c2nn[nH]n2)c1`: the inhibition was -1.94% in [1]; 5.71% in experiment [2]; 33.4% in experiment [3]; 1.6% in experiment [4]; 31.2% in experiment [5]; 9.43% in experiment [6]. In addition, the inhibition in experiment [7] amounted to 51%; in experiment [8], 2.43%; in [9] it was 0.75%; in experiment [10] it was 1.73%.

`CCS(=O)(=O)c1ccc(OC)c(Nc2nccc(N(C)c3ccc4c(C)n[nH]c4c3)n2)c1`: the inhibition in experiment [1] is -3.9%; in experiment [2], 15.4%; in experiment [3], 67.5%; in experiment [4] it was 3.66%; in experiment [5], 23.2%; in experiment [6], 18.8%. Further, the inhibition was 79.3% in [7], 2.21% in [8], 27.1% in experiment [9] and 1.43% in experiment [10].

With `Nc1nccc(C#Cc2cncnc2Nc2ccc(OCc3cccc(F)c3)c(Cl)c2)n1`, the inhibition in [1] turned out to be 1.72%; in [2] it was 3.54%; in [3], 5.98%; in experiment [4], 1.74%; in experiment [5], 8.65%; in experiment [6], 4.52%. In addition, the inhibition in [7] is 3.74%; in [8] it was 0.96%; in [9], 7.04%; in [10], 10.2%.

For the compound `CCn1c(-c2nonc2N)nc2c(C#CC(C)(C)O)nc(OCCNC)cc21`, the inhibition in experiment [1] was -6.1%; in experiment [2] it was 1.45%; in [3] it was 3.35%; in experiment [4], 3.16%; in experiment [5], 6.56%; in [6] it was 5.42%. In addition, the inhibition in experiment [7] was 3.09%; in experiment [8], -1.33%; in [9], -0.61%; in experiment [10] it was 1.36%.

On to `Nc1ccc(C#Cc2cncnc2Nc2ccc(OCc3cccc(F)c3)c(Cl)c2)cc1`, for which the inhibition in experiment [1] was -3.04%; in experiment [2], 2.28%; in experiment [3] it was 3.41%; in [4] it was 4.02%; in experiment [5], 2.63%; in experiment [6] it was 0.17%. Moreover, the inhibition is 4.63% in [7], -0.24% in experiment [8], 1.11% in experiment [9] and -1.23% in experiment [10].
